Experiment [1] addresses Death-associated protein kinase 1 (Homo sapiens) (UniProt P53355). The conditions noted are these: at 1 µM.
Experiment [2] addresses T1, Serine/threonine-protein kinase DCLK2 (Homo sapiens) (UniProt Q8N568).
T1 sequence (whole entry): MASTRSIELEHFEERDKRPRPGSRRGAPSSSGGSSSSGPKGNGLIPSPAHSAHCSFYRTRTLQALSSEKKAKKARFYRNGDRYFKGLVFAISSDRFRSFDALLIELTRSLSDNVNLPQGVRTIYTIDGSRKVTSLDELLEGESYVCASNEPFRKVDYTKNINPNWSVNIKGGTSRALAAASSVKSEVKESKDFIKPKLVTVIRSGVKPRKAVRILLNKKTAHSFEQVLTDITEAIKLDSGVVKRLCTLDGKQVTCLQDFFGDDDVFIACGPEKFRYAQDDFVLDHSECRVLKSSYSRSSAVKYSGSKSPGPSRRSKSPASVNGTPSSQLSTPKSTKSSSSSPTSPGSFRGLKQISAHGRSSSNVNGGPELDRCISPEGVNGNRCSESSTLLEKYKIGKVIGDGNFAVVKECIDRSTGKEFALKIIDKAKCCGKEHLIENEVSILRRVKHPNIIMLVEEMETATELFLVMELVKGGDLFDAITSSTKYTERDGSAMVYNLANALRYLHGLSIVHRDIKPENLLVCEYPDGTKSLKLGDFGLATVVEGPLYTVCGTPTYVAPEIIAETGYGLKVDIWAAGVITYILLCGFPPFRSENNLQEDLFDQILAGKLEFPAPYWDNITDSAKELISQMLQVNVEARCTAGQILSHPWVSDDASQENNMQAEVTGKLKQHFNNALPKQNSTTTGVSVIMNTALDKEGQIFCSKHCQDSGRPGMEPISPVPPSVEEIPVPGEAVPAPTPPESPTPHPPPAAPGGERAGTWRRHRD
Particulars: at 0.1 µM.

Experiment [3] has as its target T1, Serine/threonine-protein kinase DCLK2 (Homo sapiens). The conditions noted are these: at 1 µM.
Experiment [4] deals with MAP kinase-activated protein kinase 2 (Homo sapiens) (UniProt P49137). The conditions noted are these: at 0.1 µM.
The target is the same in experiment [5]. Particulars: at 1 µM.
The target of experiment [6] is MAP kinase-activated protein kinase 3 (Homo sapiens) (UniProt Q16644). Particulars: at 0.1 µM.
The target is the same in experiment [7]. The conditions noted are these: at 1 µM.
The target in experiment [8] is Serine/threonine-protein kinase MARK1 (Homo sapiens) (UniProt Q9P0L2). The conditions noted are these: at 0.1 µM.
The target is the same in experiment [9]. The conditions noted are these: at 1 µM.
The target of experiment [10] is MAP/microtubule affinity-regulating kinase 3 (Homo sapiens) (UniProt P27448). The conditions noted are these: at 0.1 µM.
For experiment [11] the target is unchanged. Particulars: at 1 µM.
The target in experiment [12] is T2, MAP/microtubule affinity-regulating kinase 4 (Homo sapiens) (UniProt Q96L34).
T2 sequence (whole entry): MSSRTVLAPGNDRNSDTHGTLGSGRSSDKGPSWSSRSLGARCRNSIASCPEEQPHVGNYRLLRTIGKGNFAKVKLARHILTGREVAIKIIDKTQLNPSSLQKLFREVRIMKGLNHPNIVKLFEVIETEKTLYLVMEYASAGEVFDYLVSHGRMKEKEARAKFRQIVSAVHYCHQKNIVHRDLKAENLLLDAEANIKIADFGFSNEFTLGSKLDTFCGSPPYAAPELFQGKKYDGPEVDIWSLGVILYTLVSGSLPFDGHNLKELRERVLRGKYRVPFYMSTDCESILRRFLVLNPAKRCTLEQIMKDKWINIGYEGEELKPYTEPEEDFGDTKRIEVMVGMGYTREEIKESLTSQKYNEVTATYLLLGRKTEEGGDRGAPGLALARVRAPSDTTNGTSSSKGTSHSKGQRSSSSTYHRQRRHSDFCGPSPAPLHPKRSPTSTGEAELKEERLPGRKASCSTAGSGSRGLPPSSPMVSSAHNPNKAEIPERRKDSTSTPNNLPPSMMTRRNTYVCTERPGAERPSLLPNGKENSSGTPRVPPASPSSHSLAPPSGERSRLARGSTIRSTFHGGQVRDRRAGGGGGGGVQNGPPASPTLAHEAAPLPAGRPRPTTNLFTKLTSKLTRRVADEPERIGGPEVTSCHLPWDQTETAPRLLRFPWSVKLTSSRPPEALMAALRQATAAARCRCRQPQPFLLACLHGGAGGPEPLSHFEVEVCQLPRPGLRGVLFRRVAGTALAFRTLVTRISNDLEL
Particulars: at 0.1 µM.

Experiment [13] has as its target T2, MAP/microtubule affinity-regulating kinase 4 (Homo sapiens). The conditions noted are these: at 1 µM.
The target in experiment [14] is Maternal embryonic leucine zipper kinase (Homo sapiens) (UniProt Q14680). Particulars: at 0.1 µM.
For experiment [15] the target is unchanged. Particulars: at 1 µM.
Experiment [16] addresses MAP kinase-interacting serine/threonine-protein kinase 1 (Homo sapiens) (UniProt Q9BUB5). The conditions noted are these: at 0.1 µM.
The target is the same in experiment [17]. Particulars: at 1 µM.
For experiment [18], the target named is MAP kinase-interacting serine/threonine-protein kinase 2 (Homo sapiens) (UniProt Q9HBH9). The conditions noted are these: at 0.1 µM.
The target is the same in experiment [19]. The conditions noted are these: at 1 µM.
Experiment [20] has as its target Serine/threonine-protein kinase MARK2 (Homo sapiens) (UniProt Q7KZI7). Particulars: at 0.1 µM.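 Further: mean percent inhibition of PAR-1Balpha kinase activity, reported from the GSK PKIS screen.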

Sequence of MAP kinase-interacting serine/threonine-protein kinase 2 (Homo sapiens) (Q9HBH9 whole entry, looked up): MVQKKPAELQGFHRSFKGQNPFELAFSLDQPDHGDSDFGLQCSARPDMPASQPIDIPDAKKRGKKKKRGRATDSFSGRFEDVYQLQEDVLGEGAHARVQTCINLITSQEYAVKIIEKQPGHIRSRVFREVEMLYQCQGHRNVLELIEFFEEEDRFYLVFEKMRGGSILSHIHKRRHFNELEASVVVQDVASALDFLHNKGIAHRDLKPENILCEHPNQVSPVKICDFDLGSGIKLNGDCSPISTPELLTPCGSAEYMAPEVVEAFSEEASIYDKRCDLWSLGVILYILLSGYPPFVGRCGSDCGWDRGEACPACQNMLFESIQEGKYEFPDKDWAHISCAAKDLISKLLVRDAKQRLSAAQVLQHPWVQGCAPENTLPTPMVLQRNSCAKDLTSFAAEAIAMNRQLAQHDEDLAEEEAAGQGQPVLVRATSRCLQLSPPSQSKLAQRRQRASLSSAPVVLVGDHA
Sequence of MAP kinase-activated protein kinase 3 (Homo sapiens) (Q16644 whole entry, looked up): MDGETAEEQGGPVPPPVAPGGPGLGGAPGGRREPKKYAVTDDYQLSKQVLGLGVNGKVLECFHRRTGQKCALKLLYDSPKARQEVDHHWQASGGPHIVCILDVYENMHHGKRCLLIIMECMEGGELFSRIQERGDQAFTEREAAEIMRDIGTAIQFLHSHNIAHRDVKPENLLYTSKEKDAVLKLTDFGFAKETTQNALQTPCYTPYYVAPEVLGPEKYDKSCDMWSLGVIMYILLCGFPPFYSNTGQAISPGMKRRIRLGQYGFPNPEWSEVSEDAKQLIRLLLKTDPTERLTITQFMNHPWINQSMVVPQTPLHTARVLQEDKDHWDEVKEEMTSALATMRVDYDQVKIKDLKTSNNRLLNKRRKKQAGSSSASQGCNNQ
Sequence of Maternal embryonic leucine zipper kinase (Homo sapiens) (Q14680 whole entry, looked up): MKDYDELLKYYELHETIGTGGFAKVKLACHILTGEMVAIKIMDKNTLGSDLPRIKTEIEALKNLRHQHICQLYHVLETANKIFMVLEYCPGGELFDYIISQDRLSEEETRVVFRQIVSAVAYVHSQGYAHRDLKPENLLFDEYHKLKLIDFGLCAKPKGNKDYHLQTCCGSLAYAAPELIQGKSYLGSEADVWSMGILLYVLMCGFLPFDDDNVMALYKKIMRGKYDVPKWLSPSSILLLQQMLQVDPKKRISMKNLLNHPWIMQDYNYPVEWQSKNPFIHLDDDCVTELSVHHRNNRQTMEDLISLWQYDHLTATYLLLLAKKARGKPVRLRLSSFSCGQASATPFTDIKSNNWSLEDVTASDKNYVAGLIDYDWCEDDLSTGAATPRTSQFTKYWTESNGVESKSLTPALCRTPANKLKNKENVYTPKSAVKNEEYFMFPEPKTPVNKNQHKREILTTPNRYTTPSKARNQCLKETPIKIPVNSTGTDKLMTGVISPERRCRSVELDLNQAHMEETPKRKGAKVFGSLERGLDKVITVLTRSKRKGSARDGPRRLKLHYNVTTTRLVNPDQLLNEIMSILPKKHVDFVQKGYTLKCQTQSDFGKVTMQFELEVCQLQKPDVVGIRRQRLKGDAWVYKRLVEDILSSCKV
Sequence of MAP kinase-activated protein kinase 2 (Homo sapiens) (P49137 whole entry, looked up): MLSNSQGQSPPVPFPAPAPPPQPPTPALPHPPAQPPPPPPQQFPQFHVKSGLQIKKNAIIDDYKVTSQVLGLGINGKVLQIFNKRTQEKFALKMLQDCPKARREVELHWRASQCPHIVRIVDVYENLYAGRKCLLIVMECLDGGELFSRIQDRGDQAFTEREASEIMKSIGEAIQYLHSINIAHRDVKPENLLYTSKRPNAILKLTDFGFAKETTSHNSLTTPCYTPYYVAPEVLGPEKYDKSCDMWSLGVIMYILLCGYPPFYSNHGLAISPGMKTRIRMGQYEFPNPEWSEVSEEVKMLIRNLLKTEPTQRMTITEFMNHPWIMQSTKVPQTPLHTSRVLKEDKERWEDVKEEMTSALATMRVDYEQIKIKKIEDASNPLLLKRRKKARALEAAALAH
Sequence of MAP/microtubule affinity-regulating kinase 3 (Homo sapiens) (P27448 whole entry, looked up): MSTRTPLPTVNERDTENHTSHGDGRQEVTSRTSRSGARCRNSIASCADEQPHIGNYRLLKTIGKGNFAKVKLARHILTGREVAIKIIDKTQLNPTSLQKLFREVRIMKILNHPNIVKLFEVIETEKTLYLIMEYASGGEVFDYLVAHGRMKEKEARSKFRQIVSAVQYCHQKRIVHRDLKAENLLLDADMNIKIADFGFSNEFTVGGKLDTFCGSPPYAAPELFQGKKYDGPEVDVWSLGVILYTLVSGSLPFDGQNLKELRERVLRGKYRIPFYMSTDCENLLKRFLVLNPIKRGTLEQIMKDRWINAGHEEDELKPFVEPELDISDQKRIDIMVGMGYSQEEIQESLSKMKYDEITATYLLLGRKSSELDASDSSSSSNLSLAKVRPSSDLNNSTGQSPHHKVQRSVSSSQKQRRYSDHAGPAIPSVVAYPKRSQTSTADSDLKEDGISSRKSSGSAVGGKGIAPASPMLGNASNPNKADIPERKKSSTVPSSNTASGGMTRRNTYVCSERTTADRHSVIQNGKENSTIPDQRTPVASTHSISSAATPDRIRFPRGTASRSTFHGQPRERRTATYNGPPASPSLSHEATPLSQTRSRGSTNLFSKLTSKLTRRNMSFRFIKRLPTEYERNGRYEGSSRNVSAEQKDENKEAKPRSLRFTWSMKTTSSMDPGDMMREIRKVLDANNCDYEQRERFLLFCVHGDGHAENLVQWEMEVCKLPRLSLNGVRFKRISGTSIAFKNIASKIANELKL
Sequence of Death-associated protein kinase 1 (Homo sapiens) (P53355 whole entry, looked up): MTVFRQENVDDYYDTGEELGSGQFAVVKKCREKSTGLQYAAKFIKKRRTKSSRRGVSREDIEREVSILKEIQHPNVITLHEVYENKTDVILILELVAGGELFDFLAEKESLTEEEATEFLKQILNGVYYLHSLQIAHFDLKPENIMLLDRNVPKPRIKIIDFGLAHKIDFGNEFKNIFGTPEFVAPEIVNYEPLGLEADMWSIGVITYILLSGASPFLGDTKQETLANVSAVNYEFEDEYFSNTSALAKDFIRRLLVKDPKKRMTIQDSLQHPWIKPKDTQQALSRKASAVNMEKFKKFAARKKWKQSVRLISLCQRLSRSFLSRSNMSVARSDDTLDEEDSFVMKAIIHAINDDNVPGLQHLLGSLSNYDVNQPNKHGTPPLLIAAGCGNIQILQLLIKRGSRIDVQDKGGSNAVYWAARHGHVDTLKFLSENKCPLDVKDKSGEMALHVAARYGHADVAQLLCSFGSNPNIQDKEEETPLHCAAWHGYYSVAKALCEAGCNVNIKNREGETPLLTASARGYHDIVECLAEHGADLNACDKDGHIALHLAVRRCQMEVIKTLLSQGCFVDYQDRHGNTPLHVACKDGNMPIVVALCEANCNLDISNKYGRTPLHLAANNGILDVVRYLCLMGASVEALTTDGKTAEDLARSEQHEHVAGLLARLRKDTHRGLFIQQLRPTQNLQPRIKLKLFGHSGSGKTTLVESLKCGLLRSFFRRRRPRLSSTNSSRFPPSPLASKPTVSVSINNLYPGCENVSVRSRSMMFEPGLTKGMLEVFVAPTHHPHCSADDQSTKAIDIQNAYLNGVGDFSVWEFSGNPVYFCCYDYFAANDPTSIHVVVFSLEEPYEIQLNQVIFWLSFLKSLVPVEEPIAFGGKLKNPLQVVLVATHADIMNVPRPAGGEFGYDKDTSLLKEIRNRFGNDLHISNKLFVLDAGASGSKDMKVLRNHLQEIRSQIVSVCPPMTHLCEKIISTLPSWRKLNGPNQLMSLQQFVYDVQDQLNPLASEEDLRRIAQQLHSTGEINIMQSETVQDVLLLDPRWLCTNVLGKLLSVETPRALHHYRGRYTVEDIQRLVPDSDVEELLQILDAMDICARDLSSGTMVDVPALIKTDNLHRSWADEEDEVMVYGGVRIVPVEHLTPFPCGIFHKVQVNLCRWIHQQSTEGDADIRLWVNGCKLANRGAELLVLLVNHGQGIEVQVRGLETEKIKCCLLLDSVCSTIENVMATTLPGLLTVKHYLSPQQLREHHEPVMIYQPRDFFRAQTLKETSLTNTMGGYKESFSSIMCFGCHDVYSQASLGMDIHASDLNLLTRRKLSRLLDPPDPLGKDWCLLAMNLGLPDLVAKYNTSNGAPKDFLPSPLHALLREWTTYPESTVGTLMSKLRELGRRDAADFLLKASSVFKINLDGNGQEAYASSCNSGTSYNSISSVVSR
Sequence of MAP kinase-interacting serine/threonine-protein kinase 1 (Homo sapiens) (Q9BUB5 whole entry, looked up): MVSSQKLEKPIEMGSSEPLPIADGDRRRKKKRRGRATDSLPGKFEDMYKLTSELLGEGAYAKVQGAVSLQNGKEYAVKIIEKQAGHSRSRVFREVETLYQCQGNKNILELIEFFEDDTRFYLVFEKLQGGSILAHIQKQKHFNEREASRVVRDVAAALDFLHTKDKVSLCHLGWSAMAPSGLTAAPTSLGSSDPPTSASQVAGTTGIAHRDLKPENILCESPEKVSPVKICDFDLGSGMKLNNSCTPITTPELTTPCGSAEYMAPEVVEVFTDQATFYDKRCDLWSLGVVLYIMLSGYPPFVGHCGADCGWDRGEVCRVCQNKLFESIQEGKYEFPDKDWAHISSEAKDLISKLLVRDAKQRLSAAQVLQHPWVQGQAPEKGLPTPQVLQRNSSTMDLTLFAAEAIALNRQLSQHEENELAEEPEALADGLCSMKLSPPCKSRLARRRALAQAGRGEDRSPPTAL

As to `Cc1ccc(C(=O)NC2CCC2)cc1-c1ccc(C(=O)NCC2CC2)cc1`, the inhibition was 4.36% in experiment [1]; 0.61% in experiment [2]; 4.16% in [3]; 1.17% in experiment [4]; 0.94% in experiment [5]; 5.84% in [6]. Also, the inhibition in [7] was 18.9%; in [8] it was 2.6%; in [9] it was 1.46%; in experiment [10], 3.09%; in [11] it was 0.6%; in experiment [12] it was 0.84%. Also, the inhibition in experiment [13] is 0.72%; in experiment [14] it was 3.33%; in experiment [15], 1.69%; in [16] it was 0.33%; in [17], 3.09%; in [18], 0.84%. The results for the inhibition in experiment [19] and in experiment [20] were 1.97% and 0.5%, respectively.

`COc1ccc(C2=C(N3CCc4ccccc43)C(=O)NC2=O)cc1`: the inhibition is 4.07% in experiment [1]; 2.43% in experiment [2]; 0.92% in experiment [3]; 2.76% in experiment [4]; 1.74% in [5]; 4.85% in experiment [6]. The inhibition in experiment [7] stood at 5.21%; in experiment [8] it was 3.48%; in experiment [9], 5.45%; in [10] it was 3.65%; in experiment [11], 4.14%; in experiment [12], 1.18%. For the same compound, the inhibition in [13] is 2.26%; in experiment [14] it was 4.31%; in experiment [15], 7.73%; in experiment [16] it was 3.88%; in experiment [17] it was 6.21%; in experiment [18], 1.85%. Also, the inhibition is 4.28% in experiment [19] and -0.02% in [20].

With `NS(=O)(=O)c1ccc(Nc2cc(-c3ccc(O)c(F)c3)n[nH]2)cc1`, the inhibition in [1] is -3.49%; in [2], 2.54%; in [3], -2.22%; in [4] it was -1.97%; in experiment [5] it was -1.79%; in [6], -0.95%. Moreover, the inhibition in [7] is -0.99%; in experiment [8] it was 0.41%; in experiment [9] it was 8.64%; in [10] it was 0.26%; in experiment [11] it was 4.97%; in experiment [12], 1.26%. Besides, the inhibition in [13] is 11.7%; in experiment [14], -5.49%; in [15], 39.3%; in experiment [16], -0.77%; in [17] it was 6.93%; in [18] it was 0.26%. The inhibition in experiment [19] stood at 7.33%; in [20] it was 0.4%.

On to `Clc1ccc(CNc2nccc(-c3cnn4ncccc34)n2)cc1`, for which the inhibition is 11.8% in experiment [1]; -0.21% in experiment [2]; -0.19% in experiment [3]; 3.88% in experiment [4]; 3.81% in experiment [5]; 7.41% in experiment [6]. In addition, the inhibition in experiment [7] is 7.89%; in [8], 1.55%; in [9] it was 1.16%; in [10] it was 0.99%; in [11], 2.59%; in [12], -0.78%. The inhibition was -0.74% in experiment [13]; -0.99% in experiment [14]; 16.4% in [15]; 1.08% in experiment [16]; 6.48% in experiment [17]; 1.92% in experiment [18]. The inhibition in [19] is 10.7%; in experiment [20], -0.61%.

As for `Nc1nccc(-c2c(-c3ccc(F)cc3)ncn2C2CCC(O)CC2)n1` (stereo not given), the inhibition is -0.38% in [1]; -1.66% in experiment [2]; 5.59% in experiment [3]; -1.26% in [4]; -1.57% in experiment [5]; 30% in experiment [6]. Further, the inhibition in [7] was 36.4%; in experiment [8] it was -0.13%; in experiment [9], 0.51%; in experiment [10] it was -1.63%; in experiment [11] it was 0.22%; in experiment [12], 0.43%. The inhibition in experiment [13] was 1.28%; in experiment [14], -3.21%; in experiment [15], 1.19%; in [16] it was 0.34%; in experiment [17] it was 0.48%; in [18] it was 0.18%. The inhibition in experiment [19] was 0.46%; in experiment [20], 1.84%.

Take `c1ccc(-c2n[nH]cc2-c2ccnc(-c3ccc(OCCN4CCOCC4)cc3)c2)nc1`: the inhibition worked out at 1.17% in [1]; 4.23% in [2]; 4.29% in experiment [3]; 0.95% in experiment [4]; 0.98% in experiment [5]; 0.91% in experiment [6]. The inhibition stood at 8% in [7]; 4.58% in experiment [8]; 4.86% in experiment [9]; 7.18% in experiment [10]; 5.45% in experiment [11]; 4.57% in experiment [12]. For the same compound, the inhibition was 5.04% in [13]; -1.03% in experiment [14]; 3.77% in experiment [15]; 4.82% in [16]; 2.74% in experiment [17]; 3.62% in [18]. Also, the inhibition in [19] was 2.02%; in experiment [20], 4.23%.

The term inhibition denotes the drop in the measured response relative to a control, in per cent.

For the origin of these results see ChEMBL document CHEMBL1961873, “Compounds: GSK PKIS; Assays: Nanosyn kinase panel” (2012).
